# Experimental data as given in PubChem BioAssay AID2650 (Broad Institute, 2010).
# The campaign covered roughly 320,000 compounds. About 320 (0.1%) were called active. The full list was thinned out, with actives kept by preference. Unmarked numbers belong to inactive results.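 How the source made its calls: active means more than half of replicates show inhibition above 20%; inconclusive means some but at most half of replicates above 20% inhibition; inactive means no replicate shows inhibition above 20%.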
# Target: Glycogen synthase kinase-3 alpha (Homo sapiens) (UniProt P49840)
# Sequence (P49840 whole entry, looked up): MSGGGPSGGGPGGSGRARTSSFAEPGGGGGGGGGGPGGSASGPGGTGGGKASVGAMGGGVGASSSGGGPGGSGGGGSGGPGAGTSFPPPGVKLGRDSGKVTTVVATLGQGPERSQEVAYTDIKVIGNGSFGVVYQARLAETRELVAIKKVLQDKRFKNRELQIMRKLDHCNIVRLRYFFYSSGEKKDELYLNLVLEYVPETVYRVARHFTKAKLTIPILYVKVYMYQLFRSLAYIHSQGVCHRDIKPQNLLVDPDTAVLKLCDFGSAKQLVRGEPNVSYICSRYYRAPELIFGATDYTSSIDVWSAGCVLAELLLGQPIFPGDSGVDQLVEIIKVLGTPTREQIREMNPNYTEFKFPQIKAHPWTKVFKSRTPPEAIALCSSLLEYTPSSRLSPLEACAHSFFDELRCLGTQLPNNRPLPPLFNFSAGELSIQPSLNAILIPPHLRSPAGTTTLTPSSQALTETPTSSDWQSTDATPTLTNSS
# Experiment: blockers of GSK3A enzyme activity – biochemical, luminescence, cell-free homogeneous, HTS, primary screen (AID 2650);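 further: GST-tagged GSK-3 alpha with peptide substrate and 25 µM ATP; 0% = DMSO neutral wells and 100% = GW8510 positive control wells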
# Settings: GSK-3 alpha kinase, ADP-Glo luminescence, 60 min; at 10 µM; stronger effect = higher value
row,SMILES,inhibition
1,O=C(NCc1nnc(SCC(=O)N2CCC(Cc3ccccc3)CC2)o1)c1ccco1,-0.692%
2,CC1=C(C(=O)OC2CCCCC2)C(c2ccccc2F)NC(=O)N1 (centres undefined),-2.54%
3,CCC1Nc2ncnc(N3CCN(c4ccccc4)CC3)c2N(Cc2ccc(Cl)cc2)C1=O (centres undefined),-3.36%
4,CC(c1ccco1)N(C(=O)c1ccc(S(=O)(=O)N2CCCCC2)cc1)c1ccccn1 (centres undefined),-1.32%
5,COc1ccc(Cn2c(O)c(/C=C3/C=CC=N3)c(=O)[nH]c2=O)cc1,0.739%
6,Cc1cc(C)cc(N(CCC#N)C(=O)CN2C(=O)NC3(CCCC3)C2=O)c1,-1.84%
7,COc1ccc2c(c1)O/C(=C\c1ccccc1O)C2=O,-3.6%
8,Oc1ccc(-c2nnc(Nc3ccccc3)c3ccccc23)cc1,0.551%
9,CCn1c(Cc2ccc(OC)cc2)nnc1SCC(=O)Nc1ccc(N2CCOCC2)cc1,-0.587%
10,CCCCN(CCCC)CCC(O)c1cc2c(Cl)cc(Cl)cc2c2cc(C(F)(F)F)ccc12 (centres undefined),-3.02%
11,OCCCNc1nc(-c2ccccc2)c2cc(Cl)ccc2n1,1.49%
12,CC(C)C[C@@H](COc1ccccc1)N1CCN(CC(C)C)CCC1=O,-0.599%
13,CC1CN(c2nc(Nc3ccccc3)nc(N)c2[N+](=O)[O-])CC(C)O1 (centres undefined),38.9%
14,CS(=O)(=O)N(CC(=O)Nc1ccc(Cl)c(Cl)c1)C1CCCCC1,-0.751%
15,O=C(NCc1cccs1)c1ccc(CS(=O)Cc2ccccc2Cl)o1 (centres undefined),2.9%
16,CC1CC1C(=O)OCC(=O)Nc1cccc(F)c1 (centres undefined),-2.53%
17,Cn1c(-c2ccc(F)cc2)cc2onc(-c3ccccc3Cl)c2c1=O,-1.73%
18,CCOCC(=O)Nc1ncc(S(=O)(=O)c2ccc([N+](=O)[O-])cc2)s1,-1.6%
19,COC(=O)C(C)Oc1ccc2c(c1)O/C(=C\c1cccc(Br)c1)C2=O (centres undefined),-0.218%
20,CC[C@H](C)C(=O)N[C@H]1CCCN1C(=O)/C=C/c1ccccc1,-0.364%
21,Cc1cc(C)c(C(=O)CSc2nc(C)cc(=O)[nH]2)c(C)c1,-3.36%
22,COc1ccc(-n2c(=S)[nH]c3sc4c(c3c2=O)CCc2ccccc2-4)cc1,-1.96%
23,O=C(NCCCN1CCCC1=O)C(=O)NCC1OCCN1S(=O)(=O)c1ccc(Br)cc1 (centres undefined),-1.8%

row,SMILES,inhibition
1,Cc1ccc(-n2c(C)cc(/C=N/Nc3ccc([N+](=O)[O-])cn3)c2C)c(C)c1,0.104%
2,CCOc1ccc(CN2CCN(Cc3ccc(C)o3)CC2CCO)cc1 (centres undefined),-3.68%
3,COC(=O)c1sc(N)c(C(=O)OC)c1COC(=O)CNS(=O)(=O)c1ccc(C)cc1,-5.73%
4,O=C(CCNS(=O)(=O)c1ccc(Br)s1)NCc1ccccc1Cl,0.12%
5,CCOC(=O)CN(C(=O)COc1nc(-c2ccccc2)cc(C)c1C#N)c1ccc(F)cc1,0.174%
6,COc1ccc(/C=C/C(=O)OCC(=O)NC2CCCCCC2)cc1OC,-0.779%
7,Cc1cc(C)nc(SC2CCCCC2NS(=O)(=O)c2ccc(Cl)cc2)n1 (centres undefined),-2.34%
8,CC(C)NC(=O)NNc1c(Cl)cncc1Cl,2.22%
9,CCCOc1ccc(Cc2c(O)nc(N)[nH]c2=O)cc1C,-0.849%
10,CCCN1C2=C(C(=O)CCC2)C(c2ccc(O)c(Br)c2)C2=C1CCCC2=O,0.35%
11,CCCc1cc(=O)[nH]c(SCC(=O)Nc2ccc(S(=O)(=O)N3CCCC3)cc2)n1,-3.71%
12,Cc1ccc(N(Cc2ccccc2O)C(=O)c2ccccc2F)cc1,0.374%
13,COCCNc1nc(N)c([N+](=O)[O-])c(N2CCCCCC2)n1,1.39%
14,O=C(CN1CCC(O)(c2cccc(C(F)(F)F)c2)CC1)NCCc1ccccc1,-1.83%
15,O=S(=O)(NC1CC2CCC1C2)c1ccc(Cl)cc1 (centres undefined),-0.939%
16,CC1CCc2c(nc3ncnn3c2Nc2ccc(OC(F)(F)F)cc2)C1 (centres undefined),3.32%
17,Cc1ccc(C)c(NC(=O)COC(=O)c2nn(C)c(=O)c3ccccc23)c1,-0.308%
18,Nc1nonc1-n1nnc(C(=O)N/N=C\c2ccncc2)c1CN1CCCCC1,107% (active)
19,CC(Sc1nc2cc(Cl)ccc2s1)C(=O)Nc1ccc2c(c1)OCO2 (centres undefined),-2.34%
20,CC1CCCCC12NC(=O)N(CC(=O)OCC(=O)NCc1ccc(F)cc1)C2=O (centres undefined),-2.66%
21,O=[N+]([O-])c1ccc(NCCCN2CCOCC2)c(Cl)c1,-0.912%
22,O=C(O)C1CCCN(CCC=C(c2ccccc2)c2ccccc2)C1 (centres undefined),-1.79%
23,CC(C)c1ccc(/C=C2\NC(=O)NC2=O)cc1,24.7%

row,SMILES,inhibition
1,CSc1nccc(NC(=O)c2ccc(C(C)(C)C)cc2)n1,0.764%
2,O=C(c1ccc(CS(=O)(=O)c2ccccc2)o1)N1CCN(c2ccccc2)CC1,-1.56%
3,CCc1nc(SCC(=O)Nc2ccccc2OC)n[nH]1,0.384%
4,O=C(CNC(=O)OCc1ccccc1)Oc1cc2oc(=O)cc(-c3ccccc3)c2cc1Cl,-0.182%
5,CC(C)(C)NS(=O)(=O)NC(=O)C1=C(N2CCCC2)COC1=O,-2.51%
6,O=C(CN(C(=O)c1nsc(Cl)c1Cl)c1cccc(F)c1)NC1CCCC1,-1.81%
7,O=C(Nc1ccccc1-c1nnn(CC(=O)N2CCCc3ccccc32)n1)c1cccc(Cl)c1,-2.04%
8,CC(=O)Nc1ccc(NC(=O)CC2CCCC2)cc1,0.623%
9,CC(C)n1cnc2c(Nc3cccc(Cl)c3)nc(N(CCO)CCCO)nc21,9.71%
10,O=C(Nc1cccc(Cl)c1N1CCOCC1)c1ccc2c(c1)OCCO2,3.78%
11,CN(CC1CCCN(CCc2cccc(C(F)(F)F)c2)C1)C(=O)c1ccc2nc[nH]c2c1 (centres undefined),2.9%
12,O=C(CSc1nc2ccccc2c(=O)n1Cc1ccc(F)cc1)NCC1CCCO1 (centres undefined),-2.48%
13,Cc1c(C(=O)Nc2cccc(S(=O)(=O)N3CCOCC3)c2)oc2ccccc12,-2.02%
14,O=C1c2ccccc2C2=Nc3ccccc3SC(c3ccccc3F)C12 (centres undefined),-0.696%
15,Cc1cccc(C)c1NC(=O)CS(=O)CC(=O)N1CCN(c2ccccc2)CC1 (centres undefined),-1.33%
16,O=C(OCC(=O)N(CCc1ccccc1)Cc1ccccc1)c1ccccc1[N+](=O)[O-],0.711%
17,O=C(OCC(=O)N1CCOCC1)c1ccc(N2CCOCC2)c([N+](=O)[O-])c1,1.5%
18,Cc1cc2cc3c(cc2nc1SCC(=O)Nc1c(C)cccc1C)CCC3,-3.92%
19,COc1ccc(CCNS(=O)(=O)c2cn(C)nc2C)cc1,2.55%
20,c1ccc(-n2nc3ccccc3n2)cc1,-1.52%
21,C=CCNc1nc(N)c([N+](=O)[O-])c(NC2CCCCC2)n1,0.434%
22,COc1ccc(NC(=O)CN2C(=O)COc3ccc(S(=O)(=O)N4CCOCC4)cc32)c(OC)c1,-0.917%
23,CC1CC(=NNC(=O)C2COc3ccccc3O2)CC(C)(C)C1 (centres undefined),0.373%

row,SMILES,inhibition
1,Cc1cc(C)n(Cc2cnc(N3CCOCC3)s2)n1,-2.61%
2,Cn1c(SCC(=O)Nc2nccs2)nnc1-c1cccnc1,2.04%
3,O=C(c1ccncc1)N1CCN(S(=O)(=O)c2cc(C(F)(F)F)cc(C(F)(F)F)c2)CC1,-4.58%
4,Cc1ccc(C)c(CN2CCC(CNC(=O)Nc3ccc(C)c(F)c3)CC2)c1,-0.807%
5,COCCCn1c(Cc2csc(Nc3cccc(Cl)c3)n2)nnc1SCC(=O)OC1CCCCC1,1.8%
6,Cc1noc(C)c1NC(=O)Nc1cccc2c1O[C@H](CN(C)C(=O)Nc1ccccc1)[C@@H](C)CN([C@H](C)CO)C2=O,-4.19%
7,CN1C(=O)[C@H]2[C@@H](C3CC3)N3C(=O)CN(Cc4ccccc4)C(=O)[C@@]3(C)[C@H]2C1=O,-0.57%
8,COc1ccc(N=Nc2c(-c3ccc(OC)cc3)[nH]oc2=O)cc1,-3.99%
9,COc1cc(/C=N\Nc2ccc([N+](=O)[O-])cn2)ccc1OCC(=O)O,71.1% (active)
10,CCOc1ccc(CCNC(=O)C(CC)n2nc(C)n3c(cc4sccc43)c2=O)cc1OCC (centres undefined),8.43%
11,O=C(Nc1ccccn1)C1CCN(S(=O)(=O)c2ccccc2)CC1,3.28%
12,CSCc1cc(N(C)C)nc(SCc2ccc(Cl)cc2Cl)n1,-5.57%
13,CC(=O)c1cnc(SCC(=O)O)nc1C,-1.4%
14,Cc1noc(COc2ccccc2OCc2onc(C)c2Cl)c1Cl,-1.26%
15,COc1ccccc1NC(=O)CCSc1nnc(-c2ccc(O)cc2)o1,61% (active)
16,CC(=O)c1cccc(OCC(=O)OCC(=O)Nc2cc(S(=O)(=O)N3CCCCC3)ccc2C)c1,2.43%
17,CC1(C)Cc2nc3sc4c(SCC(=O)NC(c5ccccc5)c5ccccc5)ncnc4c3cc2CO1,19.1%
18,COc1ccc2nc3n(c(=O)c2c1)-c1ccc(Cl)cc1C(=O)NC3Cc1ccccc1 (centres undefined),-2.35%
19,O=C(OCC1OC(Oc2ccc(O)cc2)C(O)C(O)C1O)c1ccccc1 (centres undefined),19.4%
20,O=c1cc(C(F)(F)F)[nH]c(=O)n1C1CCCCC1,-7.78%
